Results: PubChem BioAssay AID1159580 (chemical genetic matrix, 2015)
Hit rate of the full screen: of about 5,500 compounds, about 2,000 (36%) were called active. About 18% were inconclusive and are not listed. Cut-off read from the data, not from the text of the source: active = normalized growth mostly below about 0.91 (no sharp cut-off); inconclusive = no clear call, values can overlap the other calls; inactive = mostly above about 0.92. The list shows a part of the results.

Test: chemical genetic growth profiling, strain panel (AID 1159580);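 note: tested at 20 µM; growth read once vehicle control cultures reached saturation at 30 °C; 1 = growth at the plate median or of vehicle wells; lower values mean less growth of the strain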
Conditions: growth OD

Measured: normalized growth

CO[C@H]1[C@H](O)[C@H](O[C@H]2CC[C@]3(C)C4CC[C@]5(C)C(C6=CC(=O)OC6)CC[C@]5(O)C4CC[C@@H]3C2)O[C@@H](C)[C@@H]1O (some centres undefined)
inactive: S. cerevisiae deletion strains, locus YJR043C, strain POL32, active compounds read low 1.02 | S. cerevisiae deletion strains, locus YJR075W, strain HOC1, active compounds read low 1.02 | S. cerevisiae deletion strains, locus YKL009W, strain mrt4, active compounds read low 0.996 | S. cerevisiae deletion strains, locus YKL068W, active compounds read low 1 | S. cerevisiae deletion strains, locus YKL085W, strain MDH1 (second series), active compounds read low 1.01 | S. cerevisiae deletion strains, locus YKL085W, strain MDH1, active compounds read low 1.01 | S. cerevisiae deletion strains, locus YKL160W, strain elf1, active compounds read low 0.989 | S. cerevisiae deletion strains, locus YKL190W, strain CNB1, active compounds read low 1.01 | S. cerevisiae deletion strains, locus YKR001C, strain vps1, active compounds read low 0.992 | S. cerevisiae deletion strains, locus YKR026C, strain gcn3, active compounds read low 0.995 | S. cerevisiae deletion strains, locus YKR091W, strain srl3, active compounds read low 0.995 | S. cerevisiae deletion strains, locus YLL001W, strain dnm1, active compounds read low 0.999 | S. cerevisiae deletion strains, locus YLL026W, active compounds read low 1 | S. cerevisiae deletion strains, locus YLL041C, strain sdh2, active compounds read low 1.01 | S. cerevisiae deletion strains, locus YLR027C, strain aat2, active compounds read low 0.999 | S. cerevisiae deletion strains, locus YLR039C, strain RIC1, active compounds read low 1.02 | S. cerevisiae deletion strains, locus YLR058C, strain SHM2, active compounds read low 1.02 | S. cerevisiae deletion strains, locus YLR102C, strain apc9, active compounds read low 1 | S. cerevisiae deletion strains, locus YLR221C, strain rsa3, active compounds read low 1.01 | S. cerevisiae deletion strains, locus YLR258W, strain gsy2, active compounds read low 1 | S. cerevisiae deletion strains, locus YLR262C, strain YPT6 (second series), active compounds read low 1.01 | S. cerevisiae deletion strains, locus YLR262C, strain YPT6, active compounds read low 1.01 | S. cerevisiae deletion strains, locus YLR268W, strain sec22, active compounds read low 1.02 | S. cerevisiae deletion strains, locus YLR320W, strain mms22, active compounds read low 1.01 | S. cerevisiae deletion strains, locus YLR330W, strain CHS5, active compounds read low 1.02 | S. cerevisiae deletion strains, locus YLR342W, strain FKS1 (second series), active compounds read low 1.06 | S. cerevisiae deletion strains, locus YLR342W, strain FKS1, active compounds read low 1 | S. cerevisiae deletion strains, locus YLR357W, strain rsc2, active compounds read low 0.992 | S. cerevisiae deletion strains, locus YLR370C, strain arc18, active compounds read low 1 | S. cerevisiae deletion strains, locus YLR371W, strain rom2, active compounds read low 1.02 | S. cerevisiae deletion strains, locus YLR384C, strain iki3, active compounds read low 0.991 | S. cerevisiae deletion strains, locus YLR418C, strain cdc73, active compounds read low 1.03 | S. cerevisiae deletion strains, locus YML016C, strain PPZ1, active compounds read low 1.01 | S. cerevisiae deletion strains, locus YML032C, strain rad52, active compounds read low 1 | S. cerevisiae deletion strains, locus YML120C, strain ndi1, active compounds read low 1.03 | S. cerevisiae deletion strains, locus YML124C, strain tub3, active compounds read low 1.01 | S. cerevisiae deletion strains, locus YMR058W, strain fet3, active compounds read low 1.02 | S. cerevisiae deletion strains, locus YMR078C, strain ctf18, active compounds read low 1.01 | S. cerevisiae deletion strains, locus YMR125W, strain sto1, active compounds read low 0.981 | S. cerevisiae deletion strains, locus YMR129W, active compounds read low 1.01 | S. cerevisiae deletion strains, locus YMR205C, strain PFK2, active compounds read low 1 | S. cerevisiae deletion strains, locus YMR223W, strain ubp8, active compounds read low 0.994 | S. cerevisiae deletion strains, locus YMR231W, strain pep5, active compounds read low 1 | S. cerevisiae deletion strains, locus YMR263W, strain SAP30, active compounds read low 1.01 | S. cerevisiae deletion strains, locus YMR307W, strain GAS1, active compounds read low 1.06 | S. cerevisiae deletion strains, locus YNL067W, strain RPL9B, active compounds read low 1.02 | S. cerevisiae deletion strains, locus YNL071W, strain lat1, active compounds read low 0.996 | S. cerevisiae deletion strains, locus YNL128W, strain TEP1, active compounds read low 1.04 | S. cerevisiae deletion strains, locus YNL153C, strain GIM3, active compounds read low 1.02 | S. cerevisiae deletion strains, locus YNL209W, strain ssb2, active compounds read low 0.985 | S. cerevisiae deletion strains, locus YNL233W, strain BNI4, active compounds read low 1.02 | S. cerevisiae deletion strains, locus YNL248C, strain rpa49, active compounds read low 0.991 | S. cerevisiae deletion strains, locus YNL250W, strain rad50, active compounds read low 1 | S. cerevisiae deletion strains, locus YNL271C, strain bni1, active compounds read low 1.01 | S. cerevisiae deletion strains, locus YNL298W, strain CLA4, active compounds read low 0.999 | S. cerevisiae deletion strains, locus YNL307C, strain MCK1, active compounds read low 1.02 | S. cerevisiae deletion strains, locus YNL322C, strain KRE1 (second series), active compounds read low 0.989 | S. cerevisiae deletion strains, locus YNL322C, strain KRE1, active compounds read low 1.01 | S. cerevisiae deletion strains, locus YNR049C, strain mso1, active compounds read low 1 | S. cerevisiae deletion strains, locus YNR052C, strain pop2, active compounds read low 1 | S. cerevisiae deletion strains, locus YOL006C, strain TOP1, active compounds read low 1.06 | S. cerevisiae deletion strains, locus YOL012C, strain htz1 1.19 | S. cerevisiae deletion strains, locus YOL147C, strain pex11, active compounds read low 1.01 | S. cerevisiae deletion strains, locus YOR001W, strain rrp6, active compounds read low 1.02 | S. cerevisiae deletion strains, locus YOR061W, strain CKA2, active compounds read low 1.01 | S. cerevisiae deletion strains, locus YOR069W, strain VPS5, active compounds read low 1.01 | S. cerevisiae deletion strains, locus YOR070C, strain gyp1, active compounds read low 1.01 | S. cerevisiae deletion strains, locus YOR080W, strain dia2, active compounds read low 1 | S. cerevisiae deletion strains, locus YOR083W, strain WHI5, active compounds read low 0.955 | S. cerevisiae deletion strains, locus YOR106W, strain vam3, active compounds read low 0.984 | S. cerevisiae deletion strains, locus YOR136W, strain idh2, active compounds read low 1.01 | S. cerevisiae deletion strains, locus YOR144C, strain elg1, active compounds read low 1.01 | S. cerevisiae deletion strains, locus YOR184W, strain ser1, active compounds read low 1.01 | S. cerevisiae deletion strains, locus YOR265W, strain rbl2, active compounds read low 1.01 | S. cerevisiae deletion strains, locus YOR270C, strain vph1, active compounds read low 0.97 | S. cerevisiae deletion strains, locus YOR290C, strain snf2, active compounds read low 1.01 | S. cerevisiae deletion strains, locus YOR316C, strain cot1, active compounds read low 1 | S. cerevisiae deletion strains, locus YPL051W, strain arl3, active compounds read low 0.994 | S. cerevisiae deletion strains, locus YPL055C, strain LGE1, active compounds read low 1 | S. cerevisiae deletion strains, locus YPL078C, strain atp4, active compounds read low 0.989 | S. cerevisiae deletion strains, locus YPL106C, strain sse1, active compounds read low 0.959 | S. cerevisiae deletion strains, locus YPL240C, strain hsp82, active compounds read low 0.998 | S. cerevisiae deletion strains, locus YPL241C, strain CIN2, active compounds read low 1.01 | S. cerevisiae deletion strains, locus YPR119W, strain clb2, active compounds read low 0.996 | S. cerevisiae deletion strains, locus YPR141C, strain kar3, active compounds read low 1 | S. cerevisiae deletion strains, locus YPR163C, strain tif3, active compounds read low 1.01 | S. cerevisiae deletion strains, locus YPR167C, strain met16, active compounds read low 0.998 | S. cerevisiae deletion strains, strain wtn01, active compounds read low 1 | S. cerevisiae strains, strain wild type, active compounds read low 1.02
